The source made the active and inactive calls. Cut-off read from the data, not from the text of the source, unless noted: active = inhibition above about 80%; inactive = the rest.
Key:
[1] = LFS_MB_P medulloblastoma growth inhibition, cell-based, chromothripsis tumors, cisplatin or BGB combos (AID 1671449); details: LFS_MB_P medulloblastoma cells;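 note: cells exposed for 96 hours; 0% = vehicle DMSO and 100% = killing by high DMSO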
[2] = HDN33 neuroblastoma growth inhibition, cell-based, chromothripsis tumors, cisplatin or BGB combos (AID 1671450); details: HDN33 neuroblastoma cells, stronger effect = higher value;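 note: cells exposed to compound for four days; 0% = vehicle DMSO and 100% = cell killing by high DMSO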
[3] = ICB984 medulloblastoma cell growth inhibition, synergistic combos for chromothripsis tumors, cisplatin or BGB combos (AID 1671451; call rule not given here;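 note: cells exposed for 96 hours before readout; 0% = vehicle DMSO and 100% = killing by high DMSO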); details: ICB984 medulloblastoma cells, drug combinations, stronger effect = higher value
[4] = LFS_MB_1R medulloblastoma cell growth inhibition, synergistic combos for chromothripsis tumors, cisplatin or BGB combos (AID 1671452); details: LFS_MB_1R medulloblastoma cells, stronger effect = higher value;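 note: cells exposed for 96 hours before readout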
[5] = HTB85 osteosarcoma cell growth inhibition, synergistic combos for chromothripsis tumors, BGB or cisplatin IC20 combos (AID 1671453); details: HTB85 osteosarcoma cells, drug combinations, stronger effect = higher value;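 note: cells exposed for 96 hours before readout; 0% = vehicle DMSO and 100% = high DMSO killing control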
[6] = CRL2098 osteosarcoma cell growth inhibition, synergistic combos for chromothripsis tumors, BGB or cisplatin IC20 combos (AID 1671454); details: CRL2098 osteosarcoma cells, drug combinations, stronger effect = higher value;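 note: cells exposed for 96 h before readout; 0% = vehicle DMSO and 100% = killing by high DMSO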
[7] = HD-MB03 medulloblastoma cell growth inhibition, synergistic combos for chromothripsis tumors, BGB or cisplatin IC20 combos (AID 1671455; in the data active = inhibition above about 83%;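 note: 0% = vehicle DMSO and 100% = high DMSO as cytotoxic control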); details: HD-MB03 medulloblastoma cells, stronger effect = higher value
[8] = UWB1.289 ovarian carcinoma cell growth inhibition, synergistic combos for chromothripsis tumors, BGB or cisplatin combos (AID 1671456); details: UWB1.289 ovarian carcinoma cells, stronger effect = higher value;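 note: cells exposed to compound for four days; 0% = vehicle DMSO and 100% = killing by high DMSO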
[9] = LFS_MB_2R medulloblastoma cell growth inhibition, synergistic combos for chromothripsis tumors, cisplatin combos (AID 1671457); details: LFS_MB_2R medulloblastoma cells, stronger effect = higher value;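 note: cells exposed to compound for four days before readout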
[10] = MDA-MB-436 breast carcinoma cell growth inhibition, synergistic combos for chromothripsis tumors, BGB or cisplatin combos (AID 1671458; call rule not given here;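 note: cells exposed for 96 hours; 0% = vehicle DMSO and 100% = killing by high DMSO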); details: MDA-MB-436 breast carcinoma growth inhibition, drug combinations, stronger effect = higher value
[11] = UWB1.289_BRCA1 ovarian cancer growth, cell-based, BGB or cisplatin combinations (AID 1671459); details: UWB1.289 BRCA1 ovarian carcinoma, drug combinations, stronger effect = higher value
[12] = human astrocyte viability loss, single and combined drugs, cytotoxicity control for chromothriptic childhood tumor combination screen, cell-based, BGB or cisplatin IC20 combos (AID 1671460); details: Human astrocytes, drug combinations, stronger effect = higher value;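 note: cells exposed to compounds for 96 hours before viability readout; 0% = vehicle and 100% = killing control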
[13] = growth inhibition of BT084 medulloblastoma cells, cell-based, ICGC_MB145, cisplatin and BGB IC40 combos (AID 1671461); details: drug combinations, stronger effect = higher value;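 note: cells exposed to drugs for 96 hours; 0% = vehicle DMSO and 100% = high DMSO full killing control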
[14] = growth inhibition of RCMB18 medulloblastoma cells, cell-based, cisplatin and BGB IC40 combos (AID 1671462); details: stronger effect = higher value;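 note: cells exposed to compound for four days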
[15] = growth inhibition of CRL1545 osteosarcoma cells, cell-based, cisplatin and BGB IC20 combos (AID 1671464); details: stronger effect = higher value;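 note: cells exposed to compound for 96 hours before readout; 0% = vehicle DMSO and 100% = high DMSO killing control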
[16] = measured here: combination with BGB IC40, at 0.05 µM
[17] = measured here: with BGB IC20 combination, at 0.5 µM
[18] = measured here: with cisplatin IC20 combination, at 0.5 µM
[19] = measured here: combination with cisplatin, at 0.5 µM
[20] = measured here: combination with cisplatin, at 5 µM

For `C[C@@H]1O[C@@H](O[C@@H]2[C@@H](O)[C@H](OCCc3ccc(O)c(O)c3)O[C@H](CO)[C@H]2OC(=O)C=Cc2ccc(O)c(O)c2)[C@H](O)[C@H](O)[C@H]1O`, the inhibition ([1]; at 0.5 µM, stronger effect = higher value) was -19.7% (inactive), the inhibition ([1]; measured here: combination with BGB IC20, at 0.005 µM) was -7.94% and the inhibition ([1]; measured here: combination with BGB IC40, at 0.005 µM) was -47.4%. For the same compound, the inhibition [1, 16] was -17.9%, the inhibition ([1]; measured here: combination with cisplatin, at 0.5 µM, stronger effect = higher value) was -14.4% and the inhibition ([1]; measured here: combination with cisplatin, at 5 µM, stronger effect = higher value) was -15.6%. The inhibition ([2]; BGB combo, at 5 µM) was -0.831%, the inhibition ([2]; at 0.5 µM) was 5.6% (inactive) and the inhibition ([2]; cisplatin combo, at 5 µM) was 41%. The inhibition [2, 17] was 2.02%, the inhibition [2, 18] was 15.9% and the inhibition ([2]; single agent, at 5 µM) was 21.8%. For the same compound, the inhibition ([3]; BGB IC20 combo, at 0.005 µM) was -21.2%, the inhibition ([3]; BGB IC40 combo, at 0.005 µM) was -5.21% and the inhibition ([3]; BGB IC40 combo, at 0.05 µM) was -11.9%. The inhibition ([3]; at 0.5 µM) was -18.6% (inactive), the inhibition ([3]; cisplatin combo, at 0.05 µM) was -17.7% and the inhibition ([3]; cisplatin combo, at 0.5 µM) was -31.1%. The inhibition ([3]; cisplatin combo, at 5 µM) was -7.59%, the inhibition ([3]; measured here: 5 uM single agent, at 5 µM) was -11% and the inhibition ([4]; at 0.5 µM) was -31.7% (inactive). For the same compound, the inhibition [4, 16] was -26.1%, the inhibition [4, 19] was -49.4% and the inhibition [4, 20] was -50.3%. For the same compound, the inhibition ([5]; at 0.5 µM) was -2.22% (inactive), the inhibition ([5]; measured here: with BGB IC20, at 0.5 µM) was 11% and the inhibition ([5]; measured here: with BGB IC20, at 5 µM) was -2.54%. The inhibition ([5]; measured here: with cisplatin IC20, at 0.5 µM) was -24.2%, the inhibition ([5]; measured here: with cisplatin IC20, at 5 µM) was 13.7% and the inhibition ([5]; single agent, at 5 µM) was 14.4%. For the same compound, the inhibition ([6]; at 0.5 µM) was -20.3% (inactive), the inhibition ([6]; measured here: combination with BGB at IC20, at 0.5 µM) was -22.9% and the inhibition ([6]; measured here: combination with cisplatin at IC20, at 0.5 µM) was -10.2%. For the same compound, the inhibition ([7]; at 0.5 µM) was -12.4% (inactive), the inhibition ([7]; measured here: combo with BGB at IC20, at 0.5 µM) was -18% and the inhibition ([7]; measured here: combo with cisplatin at IC20, at 0.5 µM) was -15.8%. For the same compound, the inhibition ([8]; at 0.5 µM) was 2.22% (inactive), the inhibition ([8]; measured here: inhibition with BGB combination, at 0.05 µM) was -13.4% and the inhibition ([8]; measured here: inhibition with cisplatin combination, at 0.05 µM) was -3.75%. The inhibition ([9]; at 0.5 µM) was -23.2% (inactive), the inhibition [9, 19] was -31.6% and the inhibition [9, 20] was -36.7%. For the same compound, the inhibition ([10]; at 0.5 µM) was -13.3% (inactive), the inhibition ([10]; measured here: BGB combination, at 0.5 µM) was -5.37% and the inhibition ([10]; measured here: BGB combination, at 5 µM) was -8.31%. For the same compound, the inhibition ([10]; measured here: cisplatin combination, at 0.5 µM) was -39.6%, the inhibition ([10]; measured here: cisplatin combination, at 5 µM) was -30.4% and the inhibition ([11]; BGB combination, concentration series, at 5 µM) was -4.79%. For the same compound, the inhibition ([11]; at 0.5 µM) was 2.12% (inactive), the inhibition ([11]; cisplatin combination, concentration series, at 5 µM) was 23.8% and the inhibition ([12]; at 0.5 µM) was 3.51% (inactive). The inhibition ([12]; measured here: combo with BGB IC20, at 0.5 µM) was -0.074%, the inhibition ([12]; measured here: combo with cisplatin IC20, at 0.5 µM) was 5.26% and the inhibition ([13]; at 0.5 µM) was -15.3% (inactive). The inhibition ([13]; cisplatin combination, at 0.5 µM) was -21.1%, the inhibition ([13]; cisplatin combination, at 5 µM) was -157% and the inhibition ([13]; measured here: BGB IC40 combination 0.05 uM, at 0.05 µM) was -26.5%. For the same compound, the inhibition ([13]; single agent, at 5 µM) was -19.8%, the inhibition ([14]; at 0.5 µM) was -0.47% (inactive) and the inhibition ([14]; cisplatin combo, at 5 µM) was 8.1%. The inhibition ([14]; measured here: BGB IC40 combination, at 0.05 µM) was -349%, the inhibition [14, 19] was -0.428% and the inhibition ([14]; single agent, at 5 µM) was -0.98%. For the same compound, the inhibition ([15]; at 0.5 µM) was 3.16% (inactive), the inhibition [15, 17] was -11.9% and the inhibition [15, 18] was 9.28%. The inhibition ([15]; single agent, at 0.05 µM) was -3.32% and the inhibition ([15]; single agent, at 5 µM) was 19.3%.

— PubChem BioAssay
